Test results published in PubChem BioAssay (NCI).
Where “and” joins values, the source holds several entries; their conditions need not be identical. Identical values can stand only once. This is part of a sample that, as a whole, favours compounds with a hit. Of some 79,000 tested, about 15% had one in any assay. Values without a mark were called inactive. Calls of active or inactive are those of the source. Rule as the data show it: active = growth inhibition above about 70%; inactive = the rest.

Tests used:
[1] = NCI Yeast Anticancer Drug Screen. Data for the rad50 strain (AID 155);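 also: 0% = growth of vehicle-only cultures of the same strain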; details: S. cerevisiae rad50 strain growth inhibition, hits give high values; at 50.0 µM unless noted
Outline: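 Readout: growth inhibition relative to vehicle-treated cultures. Compound exposure was carried out in a genetically defined yeast strain deficient in DNA damage repair.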

[2] = NCI Yeast Anticancer Drug Screen. Data for the mec2-1 strain (AID 157); details: S. cerevisiae mec2-1 strain, hits give high values; at 50.0 µM unless noted
Outline: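 mec2-1 yeast strain, carrying an alteration in DNA damage repair or cell cycle control, was exposed to compounds; growth inhibition was measured relative to vehicle-treated controls.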

[3] = NCI Yeast Anticancer Drug Screen. Data for the sgs1 mgt1 strain (AID 161);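 also: 0% = growth of cultures given vehicle only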; details: S. cerevisiae sgs1 mgt1 strain, hits give high values; at 50.0 µM unless noted
Outline: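 This yeast growth screen uses a strain with defined DNA-repair lesions; compound-treated growth is compared with vehicle-treated growth.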

[4] = NCI Yeast Anticancer Drug Screen. Data for the cln2 rad14 strain (AID 165);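 also: 0% = growth equal to vehicle treated cultures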; details: S. cerevisiae cln2 rad14 strain, hits give high values; at 50.0 µM unless noted
Outline: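 Yeast carrying cln2 and rad14 alterations (cell cycle control and DNA damage repair) were exposed to compounds. Growth inhibition was measured against vehicle-treated controls.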

[5] = NCI Yeast Anticancer Drug Screen. Data for the bub3 strain (AID 167); details: S. cerevisiae bub3 mutant strain, hits give high values; at 50.0 µM unless noted
Outline: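 Readout: yeast growth inhibition, expressed relative to vehicle-only wells. The test organism is a mutant strain from a panel with lesions in DNA repair or checkpoint genes.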

[6] = NCI Yeast Anticancer Drug Screen. Data for the mlh1 rad18 strain (AID 175); details: S. cerevisiae mlh1 rad18 strain growth inhibition, hits give high values; at 50.0 µM unless noted
Outline: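 Growth inhibition of the yeast strain was measured after compound exposure and expressed relative to vehicle-treated controls. The strain carries defined defects in DNA damage repair.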

Row | SMILES | growth inhibition [1] | growth inhibition [2] | growth inhibition [3] | growth inhibition [4] | growth inhibition [5] | growth inhibition [6]
1 | C/C(=N\NC(N)=O)C1(O)CCCCC1 | -15.3% | -26.7% | -17.3% | 4.45% | -19.1% | -11%
2 | CCc1ccc(O)cc1O | -18.4% | -12.9% | -43.1% | 10.7% | -30.6% | -4.6%
3 | O=C(O)C1CC(=O)N(Cc2ccccc2)C1 (stereo not given) | 32.8% | 33.3% | 34.6% | 6.45% | 26.7% | 34%
4 | CC(=O)N(C)c1ccccc1 | -19.2% | -20.9% | -16.4% | -40.5% | -8.45% | -7.55%
5 | C[n+]1ccc2ccccc2c1 | 6.9% and -7.2% | 0.55% and 5.3% | 21.2% and 1.15% | -36.8% and -2.25% | 3.05% and -6.5% | 9.6% and 10.4%
6 | Clc1ccccc1Br | 2.85% | -11.2% | 4.65% | 0.55% | 2.25% | -8.3%
7 | Nc1cc(N)c(N)cc1N | -30.1% and -6.2% | 16.8% and -29.1% | 13% and -4.9% | -1.7% and 21.8% | 41.7% and -13.9% | 15% and 8.75%
8 | CNC(=O)c1n[nH]nc1Sc1c([N+](=O)[O-])ncn1C | -39% | -43% | -34.1% | -34.2% | -20.6% | -29.4%
9 | O=[N+]([O-])c1cccc(S/N=C/c2ccccc2O)c1 | 98.8% (active) | 99.5% (active) | 99.2% (active) | 97.5% (active) | 99.2% (active) | 99% (active)
10 | CCCCN1C(=O)NC(Cc2ccccc2)C1=O (stereo not given) | -13.2% | -1.35% | -13.2% | 4.95% | -1.9% | -12.5%
11 | C=CC(C)(C)c1c(OC)cc(-c2ccccc2)oc1=O | -7.65% | -34.4% | 29.6% | -23% | 20.6% | -9.9%
12 | COc1ccccc1OC(=O)c1ccc(Cl)cc1 | 2.2% | -17.6% | 18.7% | -63.9% | 1.35% | 0.75%
13 | CC1CCCCN1P(c1ccccc1)N1CCCCC1C (stereo not given) | 28.5% | 16.9% | 18.5% | 24.1% | 35% | 22.7%
14 | CCc1ccc(NN=Nc2ccccc2C#N)cc1 | 8.1% | 15.8% | 16.2% | -12.7% | -1.65% | 16.8%
15 | CC(CCO)CCCO (stereo not given) | -22.1% | -11.8% | 7.35% | -13.8% | -26.2% | -26.8%
16 | NCCCCCN | 14.4% | -1.05% | -15.9% | 12.3% | -16.7% | -1.45%
17 | CN1CNC(=O)NC1 | -37% and 10.6% | -25.8% and -10.5% | -12.3% and 9.8% | 4.05% and 8.2% | -23.1% and -11.1% | -16.1% and 23.9%
18 | CCCCCCC1OC(C)C(C)O1 (stereo not given) | 30.8% | 13.7% | 23.9% | -5.15% | -3.95% | 15.4%
19 | COc1ccc(/C(C)=C\C(=O)O)c(O)c1OC | 5.9% | 6.85% | -4.65% | 3.55% | 22.1% | 7.8%
20 | CC(=O)Nc1nc(SCc2ccccc2)c2[nH]cnc2n1 | -25.2% | 1.75% | 0.6% | -43.5% | 31.2% | 7.3%

Row | SMILES | growth inhibition [1] | growth inhibition [2] | growth inhibition [3] | growth inhibition [4] | growth inhibition [5] | growth inhibition [6]
21 | NNc1nc(N2CCCCC2)c2[nH]cnc2n1 | 1.1% | -7.65% | -5.6% | 0.1% | 11.8% | 4.95%
22 | Cc1[nH]c(=O)[nH]c(=O)c1CCO | -8.9% | -2.6% | -4.25% | -29.4% | -28.3% | -13.4%
23 | CCN(C(=O)c1ccc(C(=O)N(CC)c2cccc(C)c2)cc1)c1cccc(C)c1 | -24.4% | -3.55% | -9.85% | 8.05% | 6.15% | -1.7%
24 | Cc1ccc(C(C)C)cc1NC(=O)c1ccc([N+](=O)[O-])cc1 | -5.15% | 16.4% | 16.9% | -5.8% | 2.6% | 21.6%
25 | CCCCC(C)(C)SCCC(=O)O | 11.2% | -7.25% | 14.9% | 10.9% | 5.6% | -5.35%
26 | O=C1OCCOCCOCCOCCOCCOC(=O)c2cccc1n2 | 18.1% | 12.2% | 20.4% | 18.1% | 12.5% | 16.1%
27 | NC(=O)C(N)CC12CC3CC(CC(C3)C1)C2 (stereo not given) | -6% | -18.2% | -10.6% | 17.7% | 10.7% | -4.7%
28 | CN(C)/N=C/C=C1\N=C(c2ccccc2)OC1=O | 5.75% | -10.6% | -17.9% | -45.7% | -0.75% | -10.9%
29 | C#CCN(N=O)C(=O)NCCCCC(NC(=O)OCc1ccccc1)C(=O)OCc1ccccc1 (stereo not given) | -6.65% | -8.15% | -26.6% | -4.5% | 10.3% | -24.9%
30 | CCOC(=O)N(C)C1(c2ccccc2)CCN(CCCC(=O)c2ccc(F)cc2)CC1 | 23% | -34.9% | 7.55% | -26.6% | -7% | -17.2%
31 | Clc1cc2cc3cccc[n+]3cc2cc1Cl | 54% | 16.1% | 26.2% | -22.9% | 14.6% | 3.7%
32 | Cc1c(OCCCOc2ccc3c(=O)cc(-c4ccccc4)oc3c2C)ccc2c(=O)cc(-c3ccccc3)oc12 | -35.6% | -18.1% | -13.7% | 31.5% | -39.9% | -31.8%
33 | C=C1C(=O)C23[C@H](O)C1CC[C@H]2[C@]12COC3(O)[C@@H](O)[C@@H]1C(C)(C)CC[C@@H]2O | 3.65% | -20.6% | 19.8% | -0.6% | -0.5% | -46.1%
34 | CCOC(=O)CC/C=N/Nc1ccc([N+](=O)[O-])cc1[N+](=O)[O-] | 20.6% | -14% | 6.7% | -45.5% | 6.55% | 0%
35 | CC1=NCC[N+]1(CCc1ccccc1)Cc1ccccc1 (stereo not given) | 3.15% | -5% | -19.8% | -26.9% | -35% | -11.7%
36 | Nc1nc2c(c(=O)[nH]1)N(C=O)C(CCNc1ccc(C(=O)NC(CCC(=O)O)C(=O)O)cc1)CN2 (stereo not given) | 5.35% | -12.2% | 2.55% | -12.6% | 9% | 3.25%
37 | COc1ccc2c(c1)-c1c(ccc(OC)c1O)CC(c1ccccc1)[N+](C)(C)CC2 (stereo not given) | -5.8% | 10.7% | -5.55% | -12.4% | 2.25% | -2.5%
38 | O=C(C(/C=N/C(=S)NC1C(=O)Nc2ccccc21)=C(/O)c1ccccc1)c1ccccc1 (stereo not given) | 9.6% | -0.85% | 16.9% | 27.5% | 21.7% | -9.4%
39 | COc1cc2cnc3c4cc(OCc5ccccc5)ccc4ccc3c2cc1OC | -10.1% | 3.2% | -1% | 25.3% | 14.2% | -0.25%
40 | CC(=C=CC(c1ccccc1)(c1ccccc1)c1ccccc1)CC(c1ccccc1)(c1ccccc1)c1ccccc1 | 95% (active) | 97.8% (active) | 90.3% (active) | 97.1% (active) | 98% (active) | 94% (active)
